Sampled rows, rich in hits. Any-hit rate of the full collection: about 1.9%.
GLD-1 TGE inh: GLD-1/TGE RNA complex disruptors, primary screen, biochemical, fluorescence polarization. purified GLD-1 + fluorescein TGE RNA. AID 2280, 2010. inhibition, % at 5.96 µM. Female germline-specific tumor suppressor gld-1 (Caenorhabditis elegans), Q17339. 320,000 tested, 0.44% active;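 active = percent inhibition above a per-plate cutoff, the plate mean of test compounds plus 3 SD, cut at about 30% in these data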;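 note: 0% = DMSO wells with GLD-1 and probe and 100% = wells lacking GLD-1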
Target sequence (Q17339 whole entry, looked up): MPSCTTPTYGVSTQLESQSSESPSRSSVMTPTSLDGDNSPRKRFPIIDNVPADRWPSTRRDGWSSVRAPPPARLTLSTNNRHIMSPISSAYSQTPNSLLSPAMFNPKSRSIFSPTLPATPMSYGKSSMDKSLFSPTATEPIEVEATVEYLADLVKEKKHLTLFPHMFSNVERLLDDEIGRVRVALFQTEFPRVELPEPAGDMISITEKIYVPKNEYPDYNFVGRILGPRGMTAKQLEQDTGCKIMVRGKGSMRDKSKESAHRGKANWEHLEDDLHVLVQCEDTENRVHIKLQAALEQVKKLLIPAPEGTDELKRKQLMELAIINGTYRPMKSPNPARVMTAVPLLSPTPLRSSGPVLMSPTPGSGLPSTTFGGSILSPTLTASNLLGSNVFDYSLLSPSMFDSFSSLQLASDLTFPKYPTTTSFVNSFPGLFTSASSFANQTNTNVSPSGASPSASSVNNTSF
LANA-H2B inh: blockers of LANA interaction with H2A/H2B – biochemical, FP readout, HTS, primary screen; Protein LANA1 (Human herpesvirus 8 type P (isolate GK18)), Q9QR71; cell-free LANA-H2A/H2B peptide, fluorescence polarization; inhibition, % (concentration not given with the values); 320,000 tested, 0.6% active; in the data active = inhibition mostly above about 10%, no sharp cut-off; inactive = mostly below about 6.7%
Yeast superoxide: reduction of superoxide in aged yeast, primary screen, HTS; AID 2690, 2010; S. cerevisiae aged cells, superoxide DHE fluorescence; active compounds read low; 330,000 tested, 0.18% active; superoxide response (% of plate mean), % at 10 µM;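 active = superoxide response under a set limit, about three screen SD below normal, cut at about 65% in these data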;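 note: yeast aged for seven days with compound at 30 °C before DHE staining; 100% = average MFI of all compound-treated wells on the plate with controls excluded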
MCL1 BIM primary: inhibitors of MCL1 binding to BIM-BH3, primary screen, biochemical, fluorescence polarization | 320,000 tested, 0.68% active | GST-MCL1 / FITC-Bim-BH3 fluorescence polarization | Induced myeloid leukemia cell differentiation protein Mcl-1 (Homo sapiens), Q07820 | inhibition, % at 10.9 µM;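 active = inhibition above the mean inhibition of all tested compounds plus 3 SD, set per campaign, cut at about 40% in these data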;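 note: 0% = DMSO wells and 100% = unlabeled Bim-BH3 peptide control; higher means more loss of mP so more displacement of Bim peptide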
BCLXL inh: inhibitors of human Bcl-xL, primary screen, biochemical, fluorescence polarization, HTS. inhibition, % at 10.9 µM. Bcl-2-like protein 1 (Homo sapiens), Q07817. GST-Bcl-xL / FITC-Bim BH3 peptide fluorescence polarization. 320,000 tested, 0.7% active;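 active = inhibition above the mean of all tested compounds plus 3 SD, cutoff set per campaign, cut at about 30% in these data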;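 note: 0% = DMSO wells and 100% = unlabeled Bim-BH3 peptide competitor; inhibitors lower millipolarization by displacing the labeled peptide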
MEX-5 binding: MEX-5 zinc finger RNA-binding disruptors – biochemical, C. elegans, fluorescence polarization, MLPCN library, primary screen | Zinc finger protein mex-5 (Caenorhabditis elegans), Q9XUB2 | MEX-5/FITC-TCR2 RNA binding; active compounds read low | activity score (negative = inhibition of binding), % at 10 µM | 300,000 tested, 0.38% active | AID 1832, 2009;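 active = inhibition past about -25% in most replicates, and total fluorescence under double the plate's negative control median, limit read from the data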;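 note: 0% = DMSO and -100% = 5 µM competing unlabeled TCR2 RNA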
* = called active by the depositor.

`CC(=O)c1ccc(OCC(=O)OCC(=O)Nc2sccc2C(N)=O)cc1` gave GLD-1 TGE inh -1, LANA-H2B inh 16*, Yeast superoxide 88, MCL1 BIM primary 10 and BCLXL inh 5.
For Cc1cc(C)cc(N=Cc2ccc([N+](=O)[O-])s2)c1 the results were GLD-1 TGE inh 6, LANA-H2B inh -1, Yeast superoxide 76, MCL1 BIM primary 3, BCLXL inh 3 and MEX-5 binding 0.
`Nc1nc(SCC(=O)Nc2cccc(S(=O)(=O)N3CCCCCC3)c2)n[nH]1` gave GLD-1 TGE inh 2, LANA-H2B inh 171*, Yeast superoxide 93, MCL1 BIM primary -1, BCLXL inh 1 and MEX-5 binding 3.
`O=C(Nc1cccc(-n2cnnn2)c1)C1CCCN(Cc2cccc(C(F)(F)F)c2)C1` (stereo unspecified) gave LANA-H2B inh 13*, Yeast superoxide 118 and MEX-5 binding 0.
c1ccc(CCn2nnnc2CN2CCCc3ccccc32)cc1 was read as GLD-1 TGE inh 5, LANA-H2B inh -4, Yeast superoxide 97, MCL1 BIM primary 42*, BCLXL inh 42* and MEX-5 binding -6.
CC1CCC(NC(=O)CN2C(=O)C3CC=CCC3C2=O)CC1 (stereo unspecified) was read as GLD-1 TGE inh -2, LANA-H2B inh 5, Yeast superoxide 93, MCL1 BIM primary 3 and BCLXL inh 6.
Screening COc1cccc(CNC(=O)CCC(=O)N2CCOCC2)c1 returned GLD-1 TGE inh 2, LANA-H2B inh 1, Yeast superoxide 83, MCL1 BIM primary 0 and BCLXL inh -1.
`CCOC(=O)C1=C(C)N=c2s/c(=C\c3cccn3C)c(=O)n2C1c1cccc(OC)c1OC` (stereo unspecified) gave GLD-1 TGE inh -20, LANA-H2B inh -9, Yeast superoxide 103, MCL1 BIM primary -17, BCLXL inh -12 and MEX-5 binding -40*.
Cc1ccc(SCCC(=O)NNC(=O)c2ccccc2F)cc1 was read as GLD-1 TGE inh -5, LANA-H2B inh 2 and Yeast superoxide 82.
For O=[N+]([O-])c1ccc(F)cc1F the results were GLD-1 TGE inh -2, LANA-H2B inh 52*, Yeast superoxide 107, MCL1 BIM primary 3 and BCLXL inh 2.
`Cc1cccc(NC(=O)c2nc[nH]c2C(=O)NCCCCNC(=O)c2[nH]cnc2C(=O)Nc2cccc(C)c2)c1` gave GLD-1 TGE inh 0, LANA-H2B inh 4 and Yeast superoxide 102.
Cc1cc(C(=O)C(C)OC(=O)c2ccc(NC(=O)CC#N)cc2)c(C)n1-c1ccc(OC(F)F)cc1 (stereo unspecified) was read as GLD-1 TGE inh -16, LANA-H2B inh 2, Yeast superoxide 91, MCL1 BIM primary -22 and BCLXL inh -7.
`CCN(CC)C(=O)[C@H]1C[C@H](CC(=O)NCCc2ccccn2)C(=O)N2CCc3c([nH]c4cc(CCC(=O)N(C)C)ccc34)[C@]12C` gave Yeast superoxide 82.
For CCc1c(C)nc(SCC(=O)Nc2c(C)n(C)n(-c3ccccc3)c2=O)[nH]c1=O the results were GLD-1 TGE inh 6, LANA-H2B inh 3, Yeast superoxide 101, MCL1 BIM primary 4, BCLXL inh 6 and MEX-5 binding -1.
For O=Nc1c(-c2c(O)[nH]c3cc(Br)ccc23)[nH]c2ccccc12 the results were GLD-1 TGE inh -80, LANA-H2B inh -1, Yeast superoxide 101, MCL1 BIM primary -49, BCLXL inh -23 and MEX-5 binding -1.
CCCC[C@@H]1C=C(C(=O)O)[C@H](c2ccc(Cl)cc2)N1S(=O)(=O)c1ccc(C)cc1 was read as GLD-1 TGE inh 1, LANA-H2B inh 84* and Yeast superoxide 109.
For COC(CN(C)C(=O)c1ccc(CS(=O)(=O)c2ccccc2C)o1)OC the results were GLD-1 TGE inh -1, LANA-H2B inh 14*, Yeast superoxide 92, MCL1 BIM primary 6, BCLXL inh 2 and MEX-5 binding -2.
`O=C(NCc1ccccc1CN1CCCC1)c1cccc(N2CCCC2=O)c1` gave GLD-1 TGE inh -11, LANA-H2B inh -1, Yeast superoxide 87, MCL1 BIM primary -1 and BCLXL inh 5.
`CC(C)N(Cc1nccn1C)C(=O)CC1C(=O)NCCN1Cc1ccc(F)cc1` (stereo unspecified) gave GLD-1 TGE inh 10, LANA-H2B inh 3, Yeast superoxide 93, MCL1 BIM primary 10 and BCLXL inh 10.
For CN(C)C=Nc1nc2ccccc2nc1N1CCCC1 the results were GLD-1 TGE inh 17, LANA-H2B inh -1, Yeast superoxide 104, MCL1 BIM primary 41*, BCLXL inh 43* and MEX-5 binding 3.
`CC(=O)NCCNc1ccc([N+](=O)[O-])cc1C#N` gave GLD-1 TGE inh 3, LANA-H2B inh -461, Yeast superoxide 119, MCL1 BIM primary -1, BCLXL inh 2 and MEX-5 binding -41*.
`O=C(CSc1nnc(-c2ccncc2)n1CC1CCCO1)Nc1nccs1` (stereo unspecified) gave GLD-1 TGE inh 47*, LANA-H2B inh -5, Yeast superoxide 95, MCL1 BIM primary 2, BCLXL inh -2 and MEX-5 binding 1.
Screening COc1ccccc1NC(=O)N1CCN(C(=O)Nc2ccccc2OC)CC1 returned GLD-1 TGE inh 4, LANA-H2B inh -9, Yeast superoxide 101, MCL1 BIM primary 7, BCLXL inh 6 and MEX-5 binding 0.
Cc1ccccc1C1CC(c2ccc(F)cc2)Nc2nc(N)nn21 (stereo unspecified) was read as GLD-1 TGE inh 1, LANA-H2B inh 3, Yeast superoxide 105, MCL1 BIM primary 2, BCLXL inh 3 and MEX-5 binding -1.
`Cn1c(C(=O)NCCCN2CCOCC2)cc2c(=O)n(C)c3ccccc3c21` gave GLD-1 TGE inh 1, LANA-H2B inh 1, Yeast superoxide 106, MCL1 BIM primary 1, BCLXL inh 3 and MEX-5 binding -42*.
For CCOc1cc(N2CCOCC2)c(OCC)cc1NC(C)C(=O)N1CCN(CC)CC1 (stereo unspecified) the results were MEX-5 binding -28*.
Screening Cn1cccc1CC(=O)NNC(=S)Nc1ccc(Cl)cc1Cl returned GLD-1 TGE inh 4, LANA-H2B inh 3, Yeast superoxide 104, MCL1 BIM primary 14, BCLXL inh 7 and MEX-5 binding -2.
`COC(=O)C1C(O)CCC2CN3CCc4c([nH]c5ccccc45)C3CC21` (stereo unspecified) gave GLD-1 TGE inh 16, LANA-H2B inh 14, Yeast superoxide 103, MCL1 BIM primary 42*, BCLXL inh 37* and MEX-5 binding -15.
